Assay results taken from PubChem BioAssay (Tox21).
Inconclusive results are not listed. Calls of active or inactive are those of the source. Unless noted, calls follow the shape of the dose curve; as a rule, active = well fitted curve in the direction sought with a large enough effect in the repeat runs; inconclusive = weak or mixed curves; inactive = no such curve, though single readings can be large; an effect the other way counts as inactive or inconclusive.

How the values were obtained:
[1] = A CellTox Green Cytotoxicity Assay to monitor cytotoxicity in HEK293 cells - 32 hour (AID 1224881); also: nearly all actives have a fitted effect of over 40% in size
Summary of the method: (§1)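 Tox21 screen in HEK293: membrane-impermeant cyanine dye fluoresces on binding dead-cell DNA; compound pinned 5 h post-seeding, plates held at 37 C, signal read repeatedly through 40 h.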

[2] = A CellTox Green Cytotoxicity Assay to monitor cytotoxicity in HepG2 cells - 32 hour (AID 1224883); also: nearly all actives have a fitted effect of over 50% in size
Summary of the method: (§2)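 Measurements at 0, 8, 16, 24, 32 and 40 h of treatment captured CellTox Green fluorescence in HepG2 cells that had been co-plated with reagent and preincubated 5 h at 37 C/5% CO2.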

[3] = A CellTox Green Cytotoxicity Assay to monitor cytotoxicity in HEK293 cells - 8 hour (AID 1224884); also: nearly all actives have a fitted effect of over 35% in size
Summary of the method: as §1

[4] = qHTS RealTime-Glo MT Cell Viability Assay in HepG2 cells - 16 hour (AID 1224885); also: nearly all actives have a fitted effect of over 50% in size
Summary of the method: (§3)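 Viability was tracked continuously by NanoLuc luminescence from prosubstrate reduced by living HepG2 cells, at successive time points over 40 h of compound exposure. Cells with reagent were preincubated 5 h at 37 °C before compound addition.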

[5] = qHTS RealTime-Glo MT Cell Viability Assay in HEK293 cells - 24 hour (AID 1224886); also: top concentration of the series differs between compounds; nearly all actives have a fitted effect of over 50% in size
Summary of the method: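 Viability tracked continuously by luminescence as live cells reduce a prosubstrate for NanoLuc; HEK293 cells preincubated 5 h, compound-treated at 37 C, and read at 0, 8, 16, 24, 32 and 40 h.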

[6] = qHTS RealTime-Glo MT Cell Viability Assay in HEK293 cells - 8 hour (AID 1224887); also: top concentration of the series differs between compounds; nearly all actives have a fitted effect of over 50% in size
Summary of the method: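 HEK293 + NanoLuc + prosubstrate, 600 cells/well; 5 h, 37 C/5% CO2; compound 23 nL in DMSO by pintool; 37 C; luminescence read at 0, 8, 16, 24, 32 and 40 h time points.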

[7] = A CellTox Green Cytotoxicity Assay to monitor cytotoxicity in HEK293 cells - 16 hour (AID 1224888); also: nearly all actives have a fitted effect of over 35% in size
Summary of the method: as §1

[8] = qHTS RealTime-Glo MT Cell Viability Assay in HepG2 cells - 0 hour (AID 1224889); also: nearly all actives have a fitted effect of over 50% in size
Summary of the method: as §3

[9] = A CellTox Green Cytotoxicity Assay to monitor cytotoxicity in HepG2 cells - 8 hour (AID 1224890); also: nearly all actives have a fitted effect of over 45% in size
Summary of the method: as §2

[10] = qHTS assay to identify small molecule antagonists of the estrogen receptor alpha (ER-alpha) signaling pathway using the BG1 cell line in the presence of 0.1 nM 17-beta-estradiol - cell viability counter screen (AID 1259241); also: nearly all actives have a fitted effect of over 40% in size
Summary of the method: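 Viability in VM7Luc4E2 cells after 22 hr compound exposure under 0.1 nM 17beta-estradiol stimulation, by CellTiter-Fluor.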

[11] = qHTS assay to identify small molecule antagonists of the androgen receptor (AR) signaling pathway using the MDA cell line in the presence of 0.5 nM R1881 - cell viability counter screen (AID 1259242); also: nearly all actives have a fitted effect of over 45% in size
Summary of the method: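 Concentration-response screen of compounds for toxicity in MDA-kb2 reporter cells: 16 hr at 37C with 0.5 nM R1881, endpoint live-cell protease fluorescence measured in the reporter wells.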

[12] = qHTS assay to identify small molecule phospholipidosis (PLD) inducers (AID 1259344; active = well fitted curve in the direction sought with a large enough effect; an effect the other way counts as inactive or inconclusive)
Summary of the method: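 Cells (HepG2, 900 per well) attach for 4 h, receive LipidTOX Red and compound together, incubate 24 h at 37 C, are fixed 30 min with paraformaldehyde/Hoechst, then imaged at one site per well.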

[13] = qHTS assay to identify small molecule HDAC inhibitors (AID 1259364);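 also: wild-type HCT-116 cells with endogenous class I/II HDAC activity; top concentration of the series differs between compounds; nearly all actives have a fitted effect of over 45% in size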
Summary of the method: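 Screening used wild-type human colon HCT-116 cells incubated overnight, dosed with compounds for 2 hours, and assayed with a homogeneous luminogenic HDAC I/II reagent for 30 minutes at room temperature.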

[14] = qHTS assay to identify small molecule HDAC inhibitors - cell viability counter screen (AID 1259365)
Summary of the method: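 Cytotoxicity was gauged in wild-type HCT-116 cells after a brief 2hr treatment with DMSO-dissolved compounds at 37C and 5% CO2, using CellTiter-Glo luminescence developed for 30min at room temperature.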

[15] = qHTS assay to identify small molecule agonists of the sonic hedgehog signaling (Shh) pathway - cell viability counter screen (AID 1259366); also: nearly all actives have a fitted effect of over 50% in size
Summary of the method: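 Stable Gli1-Luc NIH/3T3 clone, 2,000 cells/well. Compound exposure 24hr at 37C. Read-out: CellTiter-Fluor fluorescence.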

[16] = qHTS assay to identify small molecule antagonists of the sonic hedgehog signaling (Shh) pathway - cell viability counter screen (AID 1259367); also: nearly all actives have a fitted effect of over 55% in size
Summary of the method: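 Cytotoxicity was assessed in parallel with Shh reporter activity by measuring live-cell protease fluorescence (CellTiter-Fluor) in NIH/3T3 cells stably carrying Gli1-Luc, treated with compound under conditioned medium stimulation for 23 hr plus 1 hr reagent incubation.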

[17] = qHTS assay to identify small molecule agonists of the sonic hedgehog signaling (Shh) pathway (AID 1259368; calls by dose curve;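 also: NIH/3T3-derived 3T3Gli1-Luc cells carrying a stable Gli1-driven firefly luciferase reporter; series mostly up to about 92 µM; nearly all actives have a fitted effect of over 15% in size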)
Summary of the method: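 Hedgehog pathway agonism scored by increased firefly luciferase luminescence in 3T3Gli1-Luc cells treated 24 hr at 37 C; detection used a 30 min room-temperature reagent incubation.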

[18] = A CellTox Green Cytotoxicity Assay to monitor cytotoxicity in HepG2 cells - 0 hour (AID 1224882); also: nearly all actives have a fitted effect of over 35% in size
Summary of the method: as §2

[19] = molecular target: Androgen receptor (Homo sapiens) (UniProt P10275); experiment: qHTS assay to identify small molecule antagonists of the androgen receptor (AR) signaling pathway using the MDA cell line in the presence of 0.5 nM R1881 (AID 1259243); also: nearly all actives have a fitted effect of over 50% in size
Sequence of Androgen receptor (Homo sapiens) (P10275 whole entry, looked up): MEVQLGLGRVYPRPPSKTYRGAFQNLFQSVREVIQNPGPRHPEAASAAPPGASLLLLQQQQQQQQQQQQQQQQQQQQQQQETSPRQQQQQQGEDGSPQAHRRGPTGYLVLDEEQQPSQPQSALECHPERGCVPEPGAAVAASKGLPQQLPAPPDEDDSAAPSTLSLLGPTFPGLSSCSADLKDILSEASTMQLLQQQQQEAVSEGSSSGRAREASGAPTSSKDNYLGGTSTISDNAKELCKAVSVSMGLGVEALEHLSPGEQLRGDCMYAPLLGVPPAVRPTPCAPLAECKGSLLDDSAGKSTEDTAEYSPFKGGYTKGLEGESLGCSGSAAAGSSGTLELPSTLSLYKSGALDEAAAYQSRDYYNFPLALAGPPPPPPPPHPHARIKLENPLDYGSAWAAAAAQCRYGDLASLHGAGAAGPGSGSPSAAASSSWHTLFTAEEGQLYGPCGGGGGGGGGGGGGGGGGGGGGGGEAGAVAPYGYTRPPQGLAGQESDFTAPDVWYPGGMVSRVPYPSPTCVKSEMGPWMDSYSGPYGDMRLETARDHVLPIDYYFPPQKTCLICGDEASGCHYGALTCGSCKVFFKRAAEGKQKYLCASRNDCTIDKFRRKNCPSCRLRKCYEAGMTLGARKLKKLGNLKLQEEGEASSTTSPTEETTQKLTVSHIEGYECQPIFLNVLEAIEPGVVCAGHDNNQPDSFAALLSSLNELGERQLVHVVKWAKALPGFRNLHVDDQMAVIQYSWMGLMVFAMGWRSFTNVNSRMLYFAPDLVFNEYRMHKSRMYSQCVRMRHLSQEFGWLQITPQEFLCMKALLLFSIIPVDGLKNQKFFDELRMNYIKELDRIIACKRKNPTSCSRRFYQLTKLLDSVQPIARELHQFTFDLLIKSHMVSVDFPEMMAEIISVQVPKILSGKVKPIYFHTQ
Summary of the method: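 With R1881 held at 0.5 nM (final), compound effects on MMTV-luciferase expression in MDA-kb2 cells were scored by luminescence after a 16 hr, 37C incubation.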

[20] = molecular target: Estrogen receptor (Homo sapiens) (UniProt P03372); experiment: qHTS assay to identify small molecule antagonists of the estrogen receptor alpha (ER-alpha) signaling pathway using the BG1 cell line in the presence of 0.1 nM 17-beta-estradiol (AID 1259244); also: nearly all actives have a fitted effect of over 50% in size
Sequence of Estrogen receptor (Homo sapiens) (P03372 whole entry, looked up): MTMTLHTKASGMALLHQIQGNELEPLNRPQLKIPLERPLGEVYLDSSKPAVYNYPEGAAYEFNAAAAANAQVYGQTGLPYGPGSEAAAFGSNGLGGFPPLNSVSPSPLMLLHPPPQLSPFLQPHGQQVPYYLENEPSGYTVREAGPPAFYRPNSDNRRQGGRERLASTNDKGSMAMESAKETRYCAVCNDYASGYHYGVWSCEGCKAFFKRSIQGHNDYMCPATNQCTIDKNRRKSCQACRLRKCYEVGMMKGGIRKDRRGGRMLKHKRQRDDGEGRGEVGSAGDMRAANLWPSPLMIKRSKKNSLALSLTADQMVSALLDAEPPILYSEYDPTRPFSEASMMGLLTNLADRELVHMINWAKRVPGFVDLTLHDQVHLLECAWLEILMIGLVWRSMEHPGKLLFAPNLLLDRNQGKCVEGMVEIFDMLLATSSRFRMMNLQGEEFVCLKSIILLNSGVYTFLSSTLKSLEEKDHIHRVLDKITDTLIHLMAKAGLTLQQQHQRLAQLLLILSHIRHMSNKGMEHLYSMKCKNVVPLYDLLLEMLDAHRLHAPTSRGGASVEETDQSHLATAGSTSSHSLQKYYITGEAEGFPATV
Summary of the method: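 Compounds were tested against 0.1 nM (final) 17beta-estradiol in VM7Luc4E2 cells, which express full-length ER-alpha and an ERE-luciferase reporter; luminescence was recorded following 22 h exposure.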

Measured: Potency

CCCc1ncc(C[n+]2ccccc2C)c(N)n1
inactive: [1] | [2] | [3] | [4] | [5] | [6] | [7] | [8] | [9] | [10] | [11] | [12] | [13] | [14] | [15] | [16] | [17]

COc1cc(C(=O)NCc2ccc(OCCN(C)C)cc2)cc(OC)c1OC
inactive: [1] | [18] | [3] | [4] | [5] | [7] | [8] | [10] | [11] | [12] | [13] | [14] | [15] | [16] | [17]

CCCCCCCCCC[N+](C)(C)[O-]
inactive: [1] | [18] | [3] | [4] | [5] | [6] | [7] | [8] | [9] | [10] | [11] | [19] | [20] | [13] | [14] | [15] | [16] | [17]

C=COCC1CCC(COC=C)CC1 (stereo unspecified)
inactive: [1] | [18] | [3] | [4] | [5] | [7] | [8] | [10] | [11] | [20] | [13] | [14] | [15] | [16] | [17]

Cc1ncc(COP(=O)(O)O)c(C=O)c1O
inactive: [1] | [2] | [3] | [4] | [5] | [6] | [7] | [8] | [9] | [11] | [20] | [12] | [13] | [14] | [15] | [16]

CC(C)NNC(=O)c1ccncc1
inactive: [1] | [2] | [3] | [4] | [5] | [6] | [7] | [8] | [9] | [10] | [11] | [19] | [12] | [13] | [14] | [15] | [16] | [17]

CCOc1ccccc1OCC
inactive: [1] | [2] | [3] | [4] | [5] | [6] | [7] | [8] | [9] | [10] | [11] | [13] | [14] | [15] | [16]

CCN[C@H]1C[C@H](C)S(=O)(=O)c2sc(S(N)(=O)=O)cc21
inactive: [1] | [2] | [3] | [4] | [5] | [6] | [7] | [8] | [9] | [10] | [11] | [20] | [12] | [13] | [14] | [15] | [16] | [17]

O=C(O)CC(C(=O)O)S(=O)(=O)O (stereo unspecified)
inactive: [1] | [18] | [3] | [4] | [5] | [6] | [7] | [8] | [9] | [11] | [20] | [13] | [14] | [15] | [16]

C[N+]1(C)CCCC(OC(=O)C(O)(c2ccccc2)c2ccccc2)C1 (stereo unspecified)
inactive: [1] | [18] | [3] | [4] | [5] | [7] | [8] | [9] | [10] | [11] | [20] | [12] | [13] | [14] | [15] | [16] | [17]

C=C(C)C(=O)OCC(O)CO (stereo unspecified)
inactive: [1] | [2] | [3] | [4] | [5] | [6] | [7] | [8] | [9] | [10] | [11] | [19] | [13] | [14] | [15] | [16] | [17]

COCCOCC(OC)OC
inactive: [1] | [18] | [3] | [4] | [5] | [7] | [8] | [9] | [11] | [20] | [13] | [14] | [15] | [16] | [17]

CCN1C=CN(C)C1C (stereo unspecified)
inactive: [1] | [18] | [3] | [4] | [5] | [6] | [7] | [8] | [9] | [10] | [11] | [20] | [13] | [14] | [16]

Cc1ncc([C@@H](CCCCCCc2ccc3c(n2)NCCC3)CC(=O)O)cn1
inactive: [1] | [18] | [3] | [4] | [6] | [7] | [8] | [9] | [11] | [20] | [13] | [14]

CNCC(O)c1ccc(O)c(O)c1 (stereo unspecified)
inactive: [1] | [18] | [3] | [4] | [5] | [6] | [7] | [8] | [9] | [10] | [11] | [20] | [13] | [14] | [15] | [16] | [17]

CN(C)[C@@H]1C(=O)C(C(=O)NCN2CCCC2)=C(O)[C@@]2(O)C(=O)C3=C(O)c4c(O)cccc4[C@@](C)(O)C3C[C@@H]12 (stereo partly specified)
inactive: [1] | [18] | [3] | [4] | [5] | [6] | [7] | [8] | [9] | [11] | [12] | [13] | [14] | [15] | [16] | [17]
